The values that follow come from PMC4552634, “A New Set of Chemical Starting Points with Plasmodium falciparum Transmission-Blocking Potential for Antimalarial Drug Discovery” (PLoS ONE, 2015).

In all, about 13,000 compounds went through this assay and about 3,200 (25%) showed an effect of 50% or more. The list shows a part of the results.

In this assay the test system is P. falciparum stage V gametocytes. On the set-up: BacTiter-Glo ATP luminescence viability of purified stage V gametocytes in 384-well plates, per cent inhibition versus DMSO. The following applies: 48 h, 5 µM; inhibitor.
The % Inhibition is the drop in the measured response relative to a control, in per cent. Take `O=C1Nc2cccc3c2C1(CCCCCN1CC=C(c2c[nH]c4ccccc24)CC1)CCC3` (stereo not drawn) [TCMDC-140570]: the “% Inhibition” value was 20.32%.

In the case of `NC(N)=Nc1nc(CCCCCCCCc2csc(N=C(N)N)n2)cs1` [TCMDC-137552], the “% Inhibition” value came out at 85.12%.

In the case of `CCN(CC)CCN(Cc1ccc(-c2ccc(C(F)(F)F)cc2)nc1)C(=O)Cn1c(SCc2ccc(F)cc2)nc(=O)c2sccc21` [TCMDC-140573], the “% Inhibition” value is 27.02%.

For the compound `CCCOc1cccc(C(=O)N[C@@H](Cc2ccccc2)[C@H](O)CNCc2ccccc2OC)c1` [TCMDC-136706], the “% Inhibition” value amounted to 81.52%.

As to `CCOCCCNc1nc2cc(OC)c(OC)cc2c2nc(-c3ccccc3)nn12` [TCMDC-124406], the “% Inhibition” value is listed as -8.61%.

For `CCCCc1nc2nc(N)nc(N)c2cc1CCC` [TCMDC-137499], the “% Inhibition” value is 32.62%.

Take `COc1cccc(CNC(=O)c2cnc(N3CCN(c4ccncc4)CC3)c(Cl)c2)c1` [TCMDC-134628]: the “% Inhibition” value is 35.94%.

With `COc1ccc(-c2ccc(NC(=O)c3cccc(C#N)c3)cc2)cc1CN1CCNCC1` [TCMDC-132530], the “% Inhibition” value is recorded as -2.653%.

Take `O=C(/C=C/c1ccc(Cl)c(Cl)c1)NCCCCCCN1CCN(C(=O)Nc2ccc(OC(F)F)cc2)CC1` [TCMDC-135834]: the “% Inhibition” value stood at -53.7%.

For the compound `O=C(NCCCCN1CCC(c2ccc3c(c2OCCCO)CCCC3)CC1)c1ccc(-c2ccc(C(F)(F)F)cc2)c(CO)c1` [TCMDC-138741], the “% Inhibition” value amounted to 72.16%.

Consider `CCN(CC)CCN(Cc1ccc(-c2ccc(C#N)cc2)cc1)C(=O)Cn1c(CCc2cccc(F)c2F)nc(=O)c2ccccc21` [TCMDC-141150], for which the “% Inhibition” value is on record as 0.7472%.

Turning to `c1cc(CN2CCc3ccccc3CC2)cc(-c2c[nH]c3nc(NC4CCCC4)ncc23)c1` [TCMDC-133774], the “% Inhibition” value is reported as -80.37%.

For `CCCC(C)Nc1nc(C)cc(N[C@@H](CC(C)C)C(=O)Nc2ccc(OC)cc2)n1` (stereo partly drawn) [TCMDC-134896], the “% Inhibition” value was -21.51%.

With `COc1ccc(NC(=O)Nc2nc3ccccc3s2)cc1N1CCN(C)CC1` [TCMDC-139872], the “% Inhibition” value is listed as -6.741%.

Turning to `CCc1ccc(NC(=O)c2ccc(CN3CCCN(Cc4ccc(C)s4)CC3)cc2)cc1` [TCMDC-136449], the “% Inhibition” value worked out at 10.45%.

As to `COc1ccc(C(=O)Nc2ccc(Cl)cc2C(=O)Nc2ccncc2)cc1` [TCMDC-123739], the “% Inhibition” value was 84.9%.

Turning to `CC(C)CN(Cc1c(O)ccc2[nH]c(-c3ccc(F)cc3F)nc12)CC(C)C` [TCMDC-136358], the “% Inhibition” value came to -65.39%.

For `COc1cc(CNCCCNc2nc3ccsc3c(=O)[nH]2)c2[nH]cc(Cl)c2c1` [TCMDC-140349], the “% Inhibition” value is -35.52%.

As for `CCCNCc1ccc(-c2ccc(CN(CCOC)C(=O)COc3ccccc3Cl)cc2)nc1` [TCMDC-141541], the “% Inhibition” value turned out to be 51.3%.

`CCNC(=O)N1CCN(c2nc(-c3ccccc3)nc(COC)c2Cc2ccc(C)cc2)CC1` [TCMDC-124783]: the “% Inhibition” value amounted to 37.5%.

On to `CC(C)CNC(=O)c1ccnc(-c2ccc(CNCCCc3ccccc3)cc2)c1` [TCMDC-134252], for which the “% Inhibition” value is -3.007%.

Regarding `c1cc(COc2ccc(C3=NCCN3)cc2)nc(COc2ccc(C3=NCCN3)cc2)c1` [TCMDC-137805], the “% Inhibition” value is given as -1.887%.

Turning to `Cc1cc(NC(=O)NCCN2CCC(NS(=O)(=O)c3ccc(C(F)(F)F)cc3)C2)c2ccccc2n1` (stereo not drawn) [TCMDC-136140], the “% Inhibition” value is reported as 44.51%.

As for `C#CCOc1ccc(CC(C)NCC(O)c2cccc(C(F)(F)F)c2)cc1` (stereo not drawn) [TCMDC-131480], the “% Inhibition” value amounted to 12.31%.

Consider `O=C(NCc1cccc(Cl)c1)c1ccc(CNC2CCN(Cc3ccccc3)CC2)cc1` [TCMDC-140785], for which the “% Inhibition” value is 24.82%.

In the case of `N#Cc1ccc(N[C@@H](CC2CCCCC2)C(=O)Nc2ccc(-c3ccccc3)cc2)c2ccccc12` [TCMDC-136629], the “% Inhibition” value was determined as 57.71%.

In the case of `CC(C)CNCc1ccc(-c2cccc(CN(CCN(C)C)C(=O)CCC3CCCC3)c2)cc1` [TCMDC-140553], the “% Inhibition” value amounted to 109.4%.

Regarding `O=C(/C=C/c1ccc(Cl)c(Cl)c1)NCCCCCN1CCC(C(=O)Nc2ccc3c(c2)OCO3)CC1` [TCMDC-136127], the “% Inhibition” value is -2.985%.

As to `COC(=O)c1cccc(CNCc2ccc(-c3ccc(-c4nc5cc(C(F)(F)F)ccc5[nH]4)cc3)cc2)c1.O=C(O)C(F)(F)F` [TCMDC-132954], the “% Inhibition” value is on record as -38.93%.

With `CN(CC(=O)Nc1cc(C(F)(F)F)ccc1-n1cncn1)Cc1ccc2ccccc2c1` [TCMDC-125257], the “% Inhibition” value is on record as -1.841%.

For the compound `CC(CC1CCCCC1)NCc1ccccc1OCCC(=O)N1CCCC1C(N)=O` (stereo not drawn) [TCMDC-140917], the “% Inhibition” value turned out to be -9.137%.

Consider `CC(C)CCN1CCCN(Cc2ccc(C(=O)Nc3ccc(C(C)(C)C)cc3)cc2)CC1` [TCMDC-136444], for which the “% Inhibition” value is recorded as 35.23%.

`Cc1cc(N[C@@H](CC(C)C)C(=O)NCc2cccs2)nc(NCCc2cccs2)n1` [TCMDC-134815]: the “% Inhibition” value stood at 136.3%.

Regarding `COc1ccc(N2C(N)=NC(N)=NC2(C)C)cc1` [TCMDC-124269], the “% Inhibition” value was -3.695%.

`CC(C)c1sc(N2CCN(C)CC2)nc1C(=O)NCCc1ccc(Cl)c(Cl)c1` [TCMDC-134295]: the “% Inhibition” value is 11.7%.

In the case of `COc1cc(CS(C)(=O)=O)ccc1Nc1nccc(-c2c(-c3cccc(NC(=O)c4c(F)cccc4F)c3)nn3ccccc23)n1` [TCMDC-135792], the “% Inhibition” value is recorded as -6.854%.

As for `CCOC(=O)c1[nH]c2ccc(F)cc2c1NC(=O)CN1CCN(c2cccc(C(F)(F)F)c2)CC1` [TCMDC-124048], the “% Inhibition” value is listed as -41.18%.

With `COc1ccc(C2CCN(CCCNC(=O)c3ccc(NC(=O)c4ccc(Cl)cc4)cc3)CC2)c(OC)c1` [TCMDC-138288], the “% Inhibition” value is recorded as 4.031%.

On to `CCC[C@@H]([C@@H](CC1CCC(C)CC1)C(=O)N[C@@H](CO)C(=O)Nc1nccs1)N(O)C=O` (stereo partly drawn) [TCMDC-138150], for which the “% Inhibition” value was 0.01446%.

Consider `CCNc1cc(C(=O)N[C@@H](Cc2ccccc2)[C@H](O)CNC2CCSCC2)cc(N2CCCC2=O)c1` [TCMDC-134686], for which the “% Inhibition” value is listed as 19.67%.

As to `CCC(C)NS(=O)(=O)c1ccc2nc(Nc3ccc(C)c(Cl)c3)n(C(C)C(C)C)c2c1` (stereo not drawn) [TCMDC-134310], the “% Inhibition” value is -65.92%.

For the compound `O=C(NCC1COc2ccccc2O1)c1cnc2c(c1)nc(-c1cnc(-c3ccccc3)[nH]1)n2CCSCc1c(F)cccc1Cl` (stereo not drawn) [TCMDC-139692], the “% Inhibition” value is 12.96%.
